# Rows were chosen to be rich in hits. Some 9.2% of all compounds tested hit in one or more screens of this group.
# NPC1 promoter act: activates the NPC1 promoter. Huh7 NPC1 promoter luciferase reporter, 24 h. Potency, µM (highest dose often 9.22 µM), inactives show at the highest dose activation, hits mostly activators. 320,000 tested, 2.4% active. AID 485313; also: % of control where 0% means no effect; nearly all actives have a fitted effect of over 60% in size
#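 NPC1 promoter–luciferase Huh7 cells; 24 h compound; luminescence.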
# ELG1 genotox: inducers of genotoxicity in HEK293T ELG1-luciferase cells. AID 504466. Potency, µM (doses to about 46 µM), for inactives: at the highest dose activity change, positive = activation, hits mostly activators. HEK293T ELG1-luciferase reporter, luminescence, 16 h. 330,000 tested, 1.3% active; also: % of control where 0% means no effect; nearly all actives have a fitted effect of over 60% in size
#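 Reporter readout depends on ELG1 protein level, which increases with genetic stress. After 16 hr compound exposure at 37 °C, luciferase activity was quantified using ONE-Glo.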
# FLuc counter: inhibits or activates purified firefly luciferase, miR-21 counter-screen. P08659. purified FLuc, Km substrates, luminescence inhibition. 360,000 tested, 6.9% active. Potency, µM (series often up to 57.5 µM), inactives show at the top dose activity change, negative = inhibition, usual class: inhibitors;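 also: plate controls were vehicle for no effect and reference inhibitor for full effect; nearly all actives have a fitted effect of over 55% in size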
# Target sequence (P08659 whole entry, looked up): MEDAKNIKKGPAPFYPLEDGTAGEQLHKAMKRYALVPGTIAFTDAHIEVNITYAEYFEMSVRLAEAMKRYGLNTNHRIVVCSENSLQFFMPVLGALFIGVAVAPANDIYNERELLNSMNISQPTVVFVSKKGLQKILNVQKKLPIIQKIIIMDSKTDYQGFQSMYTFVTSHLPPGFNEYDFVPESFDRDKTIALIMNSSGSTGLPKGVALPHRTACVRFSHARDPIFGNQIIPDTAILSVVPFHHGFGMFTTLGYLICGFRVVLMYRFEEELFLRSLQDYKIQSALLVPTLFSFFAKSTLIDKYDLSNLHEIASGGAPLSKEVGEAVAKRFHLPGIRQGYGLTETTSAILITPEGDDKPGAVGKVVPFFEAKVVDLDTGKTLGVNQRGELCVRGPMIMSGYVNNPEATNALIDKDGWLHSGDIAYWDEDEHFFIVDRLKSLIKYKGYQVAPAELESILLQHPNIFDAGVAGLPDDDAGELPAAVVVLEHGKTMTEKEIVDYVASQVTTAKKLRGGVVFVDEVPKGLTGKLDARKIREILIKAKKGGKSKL
#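 Biochemical qHTS of compounds, final roughly 60 µM downward over six points, against 10 nM purified firefly luciferase using Km concentrations of substrates (10 uM D-luciferin, 10 uM ATP) in Tris acetate pH 7.5 buffer; luminescence output.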
# Rab9 promoter act: activates the Rab9 promoter; Huh7 Rab9 promoter-luciferase reporter, luminescence, 24 h; Potency, µM (top dose mostly 9.22 µM), for inactives: top-dose activation, negative = inhibition, most hits filed as activators; 320,000 tested, 2.8% active; also: % of control where 0% means no effect; nearly all actives have a fitted effect of over 60% in size
#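 Huh7 cells stably carrying Rab9 promoter–luciferase reporter, plated 1500 cells/well, compound added after 2 h and incubated 24 h at 37 °C; luciferase luminescence then read after 10 min with detection reagent.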
# SMN2 splice enh: increases expression of the SMN2 splice variant; HEK293 SMN2-luciferase splicing reporter, luminescence, 30-36 h; Potency, µM (titrated, usually from 46.1 µM), for the others: at the highest dose activity change, positive = activation, hits mostly activators; 210,000 tested, 2.8% active; also: % of control where 0% means no effect; nearly all actives have a fitted effect of over 55% in size
#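 qHTS luciferase splicing reporter: luminescence rises when SMN2 exon 7 is included in transfected HEK293 cells. Compound exposure lasted 30-36 h at 37C, with 4.5 mM final sodium butyrate as control, followed by a ONE-Glo read.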
# ELG1 repair inh: blocks ELG1-dependent DNA repair in HEK293T cells; HEK293T ELG1-luciferase reporter, luminescence, 16 h; DNA damage induced by 5-fluorouridine; Potency, µM (titrated, usually from 46.1 µM), without a hit: at the highest dose activity change, negative = inhibition, actives largely listed as inhibitors; 330,000 tested, 2.3% active; also: % is scaled to controls: 0 for no effect and ±100 for the full control effect; nearly all actives have a fitted effect of over 55% in size
#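 Luminescence from the luciferase reporter, measured 30 min after ONE-Glo reagent at room temperature, was the read-out. Beforehand, 2,000 cells per well were exposed for 16 hr at 37 °C to 5-fluorouridine together with compound or vehicle.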
# * = called active by the depositor; ? = inconclusive; nt = not tested or not shown; [ ] = dose if it differs, or a comment. Calls follow the shape of the dose curve; as a rule, active = well fitted curve in the direction sought with a large enough effect; inconclusive = small, poorly fitted or top-dose-only effect, or another doubt; inactive = no such curve, though single readings can be large; an effect the other way counts as inactive or inconclusive. Potency is read from the fitted curve at half-maximal effect.
SMILES,NPC1 promoter act,ELG1 genotox,FLuc counter,Rab9 promoter act,SMN2 splice enh,ELG1 repair inh
CCS(=O)(=O)Nc1ccc(-c2ccc(NS(=O)(=O)CC)c(OC)c2)cc1OC,-2%,-2%,-1%,-1%,-16%,23µM*
O=C(NCc1ccccc1)c1ccc2nc(N3CCOCC3)sc2c1,1%,9%,?,20%,nt,7%
O=C(O)c1cc(-c2ccco2)nc2ccc(Br)cc12,0%,-6%,19µM*,-5%,0%,?
COc1cccc(/C=C2\SC(=S)N(CCC(=O)NNC(=O)c3ccccc3OC)C2=O)c1,5%,-3%,-18%,-1%,nt,-15%
COc1cccc(CN2CC(C(=O)NCCOc3cccnc3)CCC2=O)c1 (configuration not stated),3%,0%,7%,-4%,nt,12%
Cc1[nH]c2nc3ccccc3n2c(=O)c1CCC(C)C,0%,3%,-1%,6%,nt,0%
CCN(C(=O)c1ccc(C(C)(C)C)cc1)c1nnc(Cn2nnc3ccccc32)s1,-28%,-9%,-1%,-24%,-59%,4.1µM*
O=C(CSc1nc2nc3c(cc2c(=O)n1-c1ccccc1)CCCC3)Nc1cccc2ccccc12,1%,-2%,0%,-4%,13%,?
CCOC(=O)c1sc(NC(=O)c2ccc(C)s2)cc1C,?,18%,0.85µM*,1.1µM*,22µM*,?
Nc1cc(C(F)(F)F)ccc1Nc1ccccc1,19%,-1%,?,18%,3%,?
Cc1csc(NC(=S)NC(=O)c2ccccc2)n1,?,21µM*,13µM*,?,nt,?
CC1=NN(c2ccccc2)C(=O)/C1=C/C=C/c1ccccc1,8%,-12%,?,3%,17%,21µM*
O=C(COC(=O)Cc1ccsc1)Nc1ccc(Br)cc1,-2%,6%,?,-4%,nt,8%
Cc1[nH]c2ccccc2c1C(=O)COc1ccccc1,16%,14%,?,24%,nt,?
Cc1ccc(C(=O)CCC(=O)NC2CCCC(C)C2C)cc1 (configuration not stated),0%,-2%,3%,-23%,nt,15%
CN1CCN(c2nc(-c3cccnc3)nc3ccccc23)CC1,-3%,?,-1%,-8%,-7%,?
CCOc1ccccc1CNC(=O)CN(c1ccc(C)cc1)S(=O)(=O)N(C)C,nt,nt,0%,nt,nt,nt
S=C(Nc1ccc(Cl)cc1)Nc1ccc2c(c1)OCCO2,?,11%,11µM*,?,nt,?
CC(C)(C)c1ccc(C(=O)NCC(=O)OCC(=O)Nc2ccc3c(c2)OCCO3)cc1,8%,-1%,3.4µM*,2%,4%,?
COc1ccccc1C(=O)N(CCC1CCCN1C)c1nc2ccccc2s1 (configuration not stated),-3%,?,4.8µM*,-4%,-14%,?
COc1cccc(OCC(=O)NCC2CCCO2)c1 (configuration not stated),nt,0%,nt,nt,nt,12%
Cc1nn(C)c(Cl)c1CN1CCCC(C(=O)Nc2cccc(-n3cccn3)c2)C1 (configuration not stated),-8%,-18%,1%,0%,nt,16µM*
CN(C)CCNC(=O)c1ccccc1-c1cc2ccccc2c(=O)o1,-1%,0%,-1%,1%,nt,1%
CCCCc1ccc(NC(=O)CC(C)C)cc1,?,?,19µM*,?,?,?
Nc1cc(C2CCCC2)nn1-c1ccccc1,2.2µM*,?,15µM*,?,20µM*,?
SMILES,NPC1 promoter act,ELG1 genotox,FLuc counter,Rab9 promoter act,SMN2 splice enh,ELG1 repair inh
COc1ccc(-c2coc3c(O)c(OC)ccc3c2=O)cc1,nt,nt,nt,nt,1.6µM*,nt
CCCCOc1[nH]c2nc(-c3ccco3)n(Cc3ccco3)c(=N)c2c1C#N,-6%,-11%,-1%,-7%,-21%,-25%
c1ccn2c(SCc3ccc4c(c3)OCCO4)nnc2c1,?,21µM*,?,3.5µM*,11µM*,?
CN1C(=O)C(C)(C)c2cc(S(=O)(=O)N3CCN(c4ccc(F)cc4)CC3)ccc21,0%,-5%,1%,-7%,nt,-4%
CCN(CC)S(=O)(=O)c1ccc(C(=O)Nc2ccc3c(c2)OCCO3)cc1,9%,2%,?,5%,-3%,?
Cc1ccc(NC(=O)CSCC(=O)Nc2cccc(S(=O)(=O)N3CCCCCC3)c2)cc1,-1%,0%,-9%,-9%,nt,?
Cc1cccc(NC(=O)c2sc3nc4c(cc3c2N)CCCCCC4)c1C,nt,nt,0%,nt,-2%,nt
CCSc1cc(N2CCCC2)nc(-c2ccccc2Cl)n1,-1%,-4%,1%,1%,-12%,-1%
Cc1onc(-c2ccccc2Cl)c1C(=O)Nc1ccc(-c2cn3cccnc3n2)cc1,-3%,-8%,-10%,11%,-19%,13µM*
COc1cc(OC)cc(-c2cc3nc4c(c(N5CCN(c6ncccn6)CC5)n3n2)CCCC4)c1,16%,-1%,-23%,14%,-16%,15µM*
COc1cccc(CNC(=O)c2cc(S(=O)(=O)N3CCCCC3)cn2C)c1,nt,nt,-3%,nt,nt,nt
CCc1ccc(C(=O)/C=C/c2ccc([N+](=O)[O-])o2)cc1,-11%,?,11µM*,-29%,-92%,?
COc1ccc(-c2nc(-c3cccs3)c(-c3cccs3)[nH]2)cc1O,1%,-15%,17µM*,-2%,27%,?
Cn1c2c(c(=O)n(C)c1=O)NC1(N2)C(=O)Nc2ccccc21 (configuration not stated),2%,2%,-9%,13%,nt,-11%
Cc1ccc(-n2nnnc2SCC(=O)NCCc2ccccc2)cc1C,nt,nt,-12%,nt,4%,nt
O=C(NCCOc1ccc(Cl)cc1)c1cccc(S(=O)(=O)N2CCCC2)c1,1%,-2%,-2%,2%,nt,8.9µM*
COc1cc2cnc(-c3ccccc3)c(-c3ccc(C#N)cc3)c2cc1OC,1%,-7%,3%,0%,nt,23µM*
O=C(/C=C/c1ccc(OCCCF)cc1)N1CCOCC1,?,?,24µM*,?,nt,?
Cc1nn(C)c(C)c1NC(=O)c1ccc(Br)o1,-8%,-10%,-3%,4%,nt,11%
COc1ccc(NS(=O)(=O)CC(C)C)c(OC)c1,-3%,0%,4%,0%,12%,3%
COc1ccccc1NC(=O)N(Cc1ccco1)Cc1cc2cc(C)cc(C)c2[nH]c1=O,-2%,-4%,-27%,2%,-15%,18µM*
COc1ccccc1NC(=S)N(Cc1ccco1)Cc1cc2cccc(C)c2[nH]c1=O,-5%,-7%,-1%,-4%,0%[1.84 µM],16µM*
